# Data as given in PMC5700166.
# Positions count from the first letter of the chain named.
# Experiments:
# Test in all cases: protein-binding microarray (PBM); PBM: ~300 nM protein, 6 mM HEPES pH 7.8, 80 mM KCl, 0.5 mM EDTA, 0.5 mM EGTA, 6% glycerol, 35 ng/ul poly-dIdC, 1% milk, 1 h, room temperature; Ap Aiptasia and Nv Nematostella (sea anemones) / Co Capsaspora / Aq Amphimedon (sponge) / Dm Drosophila / Hu human; RHD is the Rel homology domain; high values mean tight binding
# Details in all cases: dsDNA, one strand shown
# GST-Co-NF-kB = target: T1, GST-Co-NF-kB (Capsaspora owczarzaki, UniProt F1ARL5 200-546)
# T1 sequence: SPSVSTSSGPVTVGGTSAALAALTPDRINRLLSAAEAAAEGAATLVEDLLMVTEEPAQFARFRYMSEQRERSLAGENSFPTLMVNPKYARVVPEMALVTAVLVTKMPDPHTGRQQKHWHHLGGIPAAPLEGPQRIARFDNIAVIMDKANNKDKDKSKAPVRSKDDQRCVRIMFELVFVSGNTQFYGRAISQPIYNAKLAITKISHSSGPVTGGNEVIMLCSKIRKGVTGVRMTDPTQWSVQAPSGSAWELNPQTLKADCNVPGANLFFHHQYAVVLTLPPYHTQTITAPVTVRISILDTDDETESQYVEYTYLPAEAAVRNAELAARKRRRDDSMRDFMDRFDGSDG
# GST-Dm-Relish = target: T2, GST-Dm-Relish (Drosophila melanogaster, UniProt Q94527 99-473)
# T2 sequence: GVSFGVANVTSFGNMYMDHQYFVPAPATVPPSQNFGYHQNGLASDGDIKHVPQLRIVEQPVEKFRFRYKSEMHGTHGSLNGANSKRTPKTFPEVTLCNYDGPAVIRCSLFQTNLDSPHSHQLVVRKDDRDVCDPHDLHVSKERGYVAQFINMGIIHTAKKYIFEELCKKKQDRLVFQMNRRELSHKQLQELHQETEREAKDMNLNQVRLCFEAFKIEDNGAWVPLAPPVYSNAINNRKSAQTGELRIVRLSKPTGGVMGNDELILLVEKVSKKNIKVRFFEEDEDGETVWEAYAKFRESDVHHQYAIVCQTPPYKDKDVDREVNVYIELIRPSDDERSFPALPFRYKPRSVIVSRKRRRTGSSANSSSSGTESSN
# GST-Aq-NF-kB = target: T3, GST-Aq-NF-kB (Amphimedon queenslandica, UniProt A9Y5G7 2-389)
# T3 sequence: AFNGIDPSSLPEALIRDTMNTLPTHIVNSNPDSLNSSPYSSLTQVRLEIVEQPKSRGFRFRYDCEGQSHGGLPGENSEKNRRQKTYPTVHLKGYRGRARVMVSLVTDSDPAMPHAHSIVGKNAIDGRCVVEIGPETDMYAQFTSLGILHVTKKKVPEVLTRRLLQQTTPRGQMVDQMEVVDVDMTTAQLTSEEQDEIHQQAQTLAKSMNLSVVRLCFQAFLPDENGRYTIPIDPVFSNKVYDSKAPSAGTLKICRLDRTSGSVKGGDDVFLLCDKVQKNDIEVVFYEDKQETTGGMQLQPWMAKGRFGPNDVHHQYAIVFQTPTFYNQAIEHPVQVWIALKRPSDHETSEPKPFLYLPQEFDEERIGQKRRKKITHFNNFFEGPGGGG
# GST-Hu-p50 = GST-Hu-p50 (Homo sapiens, UniProt P19838 7-356)
# GST-Ap-NF-kB RHD = target: T4, GST-Ap-NF-kB RHD (Exaiptasia pallida (Aiptasia), UniProt A0A913YAJ5 2-422)
# T4 sequence: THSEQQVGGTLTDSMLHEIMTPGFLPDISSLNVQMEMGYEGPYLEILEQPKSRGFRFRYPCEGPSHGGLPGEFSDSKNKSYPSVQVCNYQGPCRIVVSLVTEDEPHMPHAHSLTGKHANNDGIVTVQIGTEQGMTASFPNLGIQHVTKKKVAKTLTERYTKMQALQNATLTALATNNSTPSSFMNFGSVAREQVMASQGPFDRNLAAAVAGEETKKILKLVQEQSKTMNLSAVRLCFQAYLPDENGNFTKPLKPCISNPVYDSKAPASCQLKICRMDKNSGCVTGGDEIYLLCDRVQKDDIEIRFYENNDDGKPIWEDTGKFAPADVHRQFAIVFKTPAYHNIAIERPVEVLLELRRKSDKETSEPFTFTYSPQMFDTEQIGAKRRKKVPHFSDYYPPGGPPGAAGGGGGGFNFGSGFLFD
# [1] = target: T5, GST-Nv-NF-kB (Ser allele) (Nematostella vectensis, UniProt A7UNT2 2-411)
# T5 sequence: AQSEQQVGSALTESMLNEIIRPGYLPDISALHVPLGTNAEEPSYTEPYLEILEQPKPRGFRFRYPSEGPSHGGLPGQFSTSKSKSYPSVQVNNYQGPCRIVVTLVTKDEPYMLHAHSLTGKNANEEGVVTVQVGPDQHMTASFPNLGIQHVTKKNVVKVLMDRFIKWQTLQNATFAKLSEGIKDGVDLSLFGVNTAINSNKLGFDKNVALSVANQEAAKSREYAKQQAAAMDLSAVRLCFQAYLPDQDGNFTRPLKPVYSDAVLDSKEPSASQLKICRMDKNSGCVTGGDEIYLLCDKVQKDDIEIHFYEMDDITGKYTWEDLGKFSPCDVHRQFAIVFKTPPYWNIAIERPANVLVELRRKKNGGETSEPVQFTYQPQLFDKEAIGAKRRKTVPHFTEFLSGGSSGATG
# [2] = target: T6, GST-Nv-NF-kB (Cys allele) (Nematostella vectensis, UniProt E5G601 2-411)
# T6 sequence: T5 sequence with R21Q, S66C, N207S, Q215E, A217V, K225E, E268A, E399D
# Sequence of GST-Hu-p50 (P19838 7-356): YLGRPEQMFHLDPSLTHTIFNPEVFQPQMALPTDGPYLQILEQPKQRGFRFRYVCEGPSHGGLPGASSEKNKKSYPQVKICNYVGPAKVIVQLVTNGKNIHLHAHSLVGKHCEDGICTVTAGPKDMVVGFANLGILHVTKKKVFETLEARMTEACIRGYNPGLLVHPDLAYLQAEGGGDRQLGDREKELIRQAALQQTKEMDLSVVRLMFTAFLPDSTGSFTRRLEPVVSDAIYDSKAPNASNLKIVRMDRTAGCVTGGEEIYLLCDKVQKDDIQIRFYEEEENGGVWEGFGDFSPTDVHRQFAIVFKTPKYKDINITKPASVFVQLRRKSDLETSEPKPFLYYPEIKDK
Sequence,binding signal (GST-Co-NF-kB),binding signal (GST-Dm-Relish),binding signal (GST-Aq-NF-kB),binding signal (GST-Hu-p50),binding signal (GST-Ap-NF-kB RHD),binding signal [1],binding signal [2]
CCGATTAACATCAAAATTCCGGGTGATGTTAATCGGGTCTTGATTCGCTTGACGCTGCTG,1.33 z-score,1.53 z-score,1.67 z-score,1.74 z-score,,,
CCGATTAACATCATGGGGCATGCTGATGTTAATCGGGTCTTGATTCGCTTGACGCTGCTG,,,1.06 z-score,,1.18 z-score,,
CCGATTAACATCAAAAATTTCCATGATGTTAATCGGGTCTTGATTCGCTTGACGCTGCTG,,1.53 z-score,1.53 z-score,1.32 z-score,,,
CCGATTAACATCAAAAAGTTTCCTGATGTTAATCGGGTCTTGATTCGCTTGACGCTGCTG,,2.43 z-score,1.68 z-score,1.42 z-score,,,
CCGATTAACATCAAAATTTACCATGATGTTAATCGGGTCTTGATTCGCTTGACGCTGCTG,,2.43 z-score,1.07 z-score,2.22 z-score,,2.56 z-score,
CCGATTAACATCACAAAAATTCCTGATGTTAATCGGGTCTTGATTCGCTTGACGCTGCTG,,2.38 z-score,1.5 z-score,1.01 z-score,,,
CCGATTAACATCATTGTCCCTTCTGATGTTAATCGGGTCTTGATTCGCTTGACGCTGCTG,,,2.67 z-score,,2.23 z-score,,4.09 z-score
CCGATTAACATCAGGGGTCAGTATGATGTTAATCGGGTCTTGATTCGCTTGACGCTGCTG,,,1.09 z-score,,1.23 z-score,,
CCGATTAACATCAGAAAGTTTCCTGATGTTAATCGGGTCTTGATTCGCTTGACGCTGCTG,,1.85 z-score,1.06 z-score,1.69 z-score,,,
CCGATTAACATCAGGGCATGCCCTGATGTTAATCGGGTCTTGATTCGCTTGACGCTGCTG,,,4.01 z-score,,1.37 z-score,,1.29 z-score
CCGATTAACATCAGGGGCCGTAATGATGTTAATCGGGTCTTGATTCGCTTGACGCTGCTG,,,2.32 z-score,,1.66 z-score,,1.75 z-score
CCGATTAACATCAAAAATTCCAGTGATGTTAATCGGGTCTTGATTCGCTTGACGCTGCTG,1.37 z-score,1.57 z-score,1.48 z-score,1.08 z-score,,,
CCGATTAACATCAAAAGTTTCCCTGATGTTAATCGGGTCTTGATTCGCTTGACGCTGCTG,6.99 z-score,4.85 z-score,7 z-score,,5.05 z-score,6.7 z-score,7.19 z-score
CCGATTAACATCAAGGGAAAATATGATGTTAATCGGGTCTTGATTCGCTTGACGCTGCTG,4.43 z-score,1.66 z-score,4.44 z-score,,3.77 z-score,8.19 z-score,7.5 z-score
CCGATTAACATCAGGGAAGACGTTGATGTTAATCGGGTCTTGATTCGCTTGACGCTGCTG,1.67 z-score,,1.11 z-score,,1.82 z-score,1.93 z-score,1.64 z-score
CCGATTAACATCAGGGAAAATCATGATGTTAATCGGGTCTTGATTCGCTTGACGCTGCTG,4.62 z-score,1.46 z-score,5.1 z-score,,3.91 z-score,7.02 z-score,5.72 z-score
CCGATTAACATCACATTTCCCCATGATGTTAATCGGGTCTTGATTCGCTTGACGCTGCTG,7.21 z-score,2.25 z-score,3.87 z-score,,4.9 z-score,8.95 z-score,6.14 z-score
